# High-throughput results as filed in PubChem BioAssay.
# TRHR enhancer-1: TRH receptor (human) allosteric enhancement. TRHR cells, fluo-8 calcium fluorescence, EC20 TRH enhancement. enhancement, % at 2 µM. 360,000 tested, 0.66% active. P34981. AID 493056; in the data active = enhancement above about 30%; note: 0% is about no effect
#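 Enhancer read-out: after compound pinning and an initial kinetic agonist-mode read, an EC20 of TRH (10 nM final) was injected and fluo-8 calcium signal (Ex 480/Em 530) followed at 1 s/cycle for 100 cycles in TRHR-expressing cells.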
# TRPML1 ag: human mucolipin-1 channel agonism; Q9GZU1; TRPML1-expressing cells, Ca2+ dye fluorescence, FDSS; activation, % (test concentration not listed); 410,000 tested, 0.12% active; AID 624414; in the data active = activation above about 50%; inconclusive = mostly about 30% to 49%; note: 0% is about no effect
#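 Tetracycline-induced TRPML1-DL cells are seeded and incubated overnight before loading with a no-wash Ca2+ dye and quencher. Agonist activity is taken from the 110 s fluorescence read following compound pin-transfer on an FDSS, before EC80 54-4 challenge.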
# TRHR agonist-1: agonists of human TRH receptor; P34981; TRHR cells, calcium flux fluo-8, FDSS agonist mode; activation, % at 2 µM; 360,000 tested, 0.18% active; AID 493084; in the data active = activation above about 30%; note: 0% is about no effect
#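 TRHR-expressing cells, plated overnight in medium with 10% serum, were loaded with fluo-8 calcium dye at room temperature. After a 10 s baseline, library compound was pin-added and calcium release was recorded kinetically (ex 480/em 530) as agonist response.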
# TRPV1 ag: human TRPV1 agonism; activation, % at 8.33 µM; Q8NER1; 320,000 tested, 0.19% active; TRPV1-expressing cells, Fluo-8 calcium influx, agonist mode; AID 540275; in the data active = activation above about 80%; inconclusive = between about 30% and that limit; note: 0% is about no effect
# Target sequence (Q8NER1 whole entry, looked up): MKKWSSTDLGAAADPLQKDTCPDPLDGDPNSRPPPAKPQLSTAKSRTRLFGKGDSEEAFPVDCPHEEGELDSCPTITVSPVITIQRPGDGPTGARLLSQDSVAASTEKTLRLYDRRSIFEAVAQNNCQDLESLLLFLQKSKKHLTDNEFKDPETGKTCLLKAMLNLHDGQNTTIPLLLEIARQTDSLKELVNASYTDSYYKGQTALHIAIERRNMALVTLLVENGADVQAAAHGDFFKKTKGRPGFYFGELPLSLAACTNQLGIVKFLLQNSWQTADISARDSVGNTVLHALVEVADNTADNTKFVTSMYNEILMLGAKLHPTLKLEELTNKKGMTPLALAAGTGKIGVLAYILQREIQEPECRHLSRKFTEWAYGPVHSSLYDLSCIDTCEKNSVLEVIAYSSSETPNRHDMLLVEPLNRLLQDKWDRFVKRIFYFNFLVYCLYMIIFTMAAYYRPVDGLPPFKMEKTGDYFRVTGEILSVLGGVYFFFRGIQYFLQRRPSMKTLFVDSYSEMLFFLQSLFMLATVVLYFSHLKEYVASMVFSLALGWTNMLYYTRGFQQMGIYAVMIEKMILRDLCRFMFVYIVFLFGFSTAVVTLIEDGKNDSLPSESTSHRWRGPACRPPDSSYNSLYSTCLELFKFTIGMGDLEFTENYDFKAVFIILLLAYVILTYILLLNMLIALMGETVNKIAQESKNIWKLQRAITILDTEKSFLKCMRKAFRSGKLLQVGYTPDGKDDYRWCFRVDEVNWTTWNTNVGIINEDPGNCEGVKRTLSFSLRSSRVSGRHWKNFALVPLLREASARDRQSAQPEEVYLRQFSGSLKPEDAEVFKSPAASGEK
#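 TRPV1-expressing cells were cultured overnight at 35.5C and loaded with Fluo-8 calcium dye for 40 to 90 min at room temperature. After a 10 s baseline, compound was added and calcium influx was read kinetically for 3 min (ex 480/em 520 nm).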
# TRPML1 inh: inhibitors of human TRPML1 channel; TRPML1-inducible cells, Ca2+ dye fluorescence, FDSS; hits give low values; inhibition of EC80 agonist-evoked calcium signal; Q9GZU1; activity change, negative = inhibition, % (concentration not given with the values); 390,000 tested, 0.02% active; AID 624415; in the data active = activity change below about -50%; inconclusive = between about -30% and that limit;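 note: stimulus is agonist 54-4 at its EC80 concentration; % is set by controls: 0 for no effect and ±100 for the full control effect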
#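 TRPML1-DL cells, Tet-induced overnight (~16 h, 37 °C) at 1,500 cells/well, were loaded with Ca8 no-wash dye plus quencher for 45-90 min at room temperature. Compounds were pinned during FDSS kinetic reading; agonist 54-4 at EC80 (4 uM final) then added.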
# TRPV1 PAM: enhances activation of the human vanilloid receptor TRPV1; TRPV1-expressing cells, Fluo-8 calcium influx, capsaicin EC20 potentiation; potentiation, % at 8.33 µM; AID 540277; 320,000 tested, 0.02% active; in the data active = potentiation above about 80%; inconclusive = between about 30% and that limit; note: 0% is about no effect
#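 TRPV1-expressing cells were cultured overnight at 35.5C and loaded with Fluo-8 calcium dye for 40 to 90 min at room temperature. After a 10 s baseline, compound was added and calcium influx was read kinetically for 3 min (ex 480/em 520 nm).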
# TRHR enhancer-2: human TRH receptor allosteric enhancement confirmation; 970 tested, under 10 active; shares compounds with TRHR enhancer-1; activity change, negative = inhibition, % at 46.1 µM; TRH receptor cell assay, enhancer confirmation qHTS;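 note: compound effect scored on response to added TRH at EC20 of 10 nM; 0% is about no effect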
# TRHR agonist-2: confirmation of human TRH receptor agonists | shares compounds with TRHR enhancer-1 | TRHR-expressing cells, agonist activation read-out | Potency, µM (series often up to 46.1 µM), for inactives: at the top dose activation, most hits filed as activators | 970 tested, 8% active; note: potency is the fitted concentration of half-maximal effect; 0% is about no effect; nearly all actives have a fitted effect of over 75% in size
# * hit, by the source's call; u = inconclusive; x = not tested or not shown. Only some compounds are listed: those with a hit (about 0.99% of all), similar ones and a draw of the others. Unless noted, calls come from the whole dose curve; as a rule, active = well fitted curve in the direction sought with a large enough effect; inconclusive = small, poorly fitted or top-dose-only effect, or another doubt; inactive = no such curve, though single readings can be large; an effect the other way counts as inactive or inconclusive.
SMILES,TRHR enhancer-1,TRPML1 ag,TRHR agonist-1,TRPV1 ag,TRPML1 inh,TRPV1 PAM,TRHR enhancer-2,TRHR agonist-2
COc1ccccc1C(=O)Nc1ccnn1C1CCN(C/C=C/c2ccc(F)cc2)CC1,47*,0,-1,-2,-11,-6,2,1%
Cc1ccc(Cl)cc1N1CCN(C(=O)c2ccc(C)c(-n3c(C)nc4cccnc43)c2)CC1,0,12,-1,x,-13,x,x,x
Cc1ccnc2c(Cl)cccc12,x,-1,x,x,x,x,x,x
CCc1cc(=O)[nH]c(SCc2ccc(C)cc2)n1,54*,2,0,-1,-9,11,-1,-1%
N#Cc1ccccc1OCc1nnc(-c2ccccc2Br)o1,44*,2,0,5,0,-12,-18,3%
Cc1ccc(OCC(=O)c2cc(C)n(C)c2C)c([N+](=O)[O-])n1,44*,-1,0,-4,3,4,-5,0%
COc1ccccc1/C=C1\C(=O)Nc2ccccc21,41*,-1,0,5,-5,0,-9,-1%
CC(C)CCNC(=O)NC(=O)CSc1nnc(-c2ccccc2Br)o1,42*,0,0,0,9,10,-3,2%
Cc1nn(CCCC(=O)Nc2ccccn2)c(C)c1[N+](=O)[O-],47*,-1,0,-1,9,0,-4,1%
COc1ccc(Br)cc1C(=O)Nc1ccc(C(=O)NCC(C)C)cc1,46*,3,-2,14,2,-9,10,1%
COc1ccc(CN(Cc2ccccc2)C(=O)c2cccc(C#N)c2)cc1COc1ccc(NC(C)=O)cc1,x,0,x,x,x,x,x,x
CCN(CC)c1ccc(CN2CCC(C(=O)NCc3ccc(C)cc3)CC2)cc1,45*,0,0,-13,18,6,9,2%
COc1ccc(-c2cc(C(F)(F)F)nc(SCC(=O)NCc3ccc(Cl)cc3)n2)cc1,60*,3,2,x,19,x,-4,3%
CCc1ccc(C2c3c(-c4ccccc4O)n[nH]c3C(=O)N2Cc2cccnc2)cc1 (configuration not stated),-1,1,-1,x,1,x,x,x
O=C(CN1CCN(c2ccc(Cl)cc2)CC1)Nc1ccc(Cl)c(C(F)(F)F)c1,0,0,0,x,-1,x,x,x
CCC(C)NC(=O)CSc1nc2c(sc3ccccc32)c(=O)n1Cc1ccccc1Cl (configuration not stated),2,-1,0,x,-14,x,x,x
CCCCNC(=O)c1cc(-c2ccc(F)cc2)on1,41*,2,0,-1,-20,1,-2,6%
CCOC(=O)CSc1ccc2nnc(-c3ccncc3)n2n1,52*,0,-1,-1,0,u,4,3%
CCOc1ccc(Nc2nc(N3CCOCC3)nc(N3CCOCC3)n2)cc1,50*,2,1,-1,4,0,-5,2%
Cc1oc2ccc(O)c(CN3CCCC(C)C3)c2c1C(=O)Nc1ccccc1 (configuration not stated),0,0,0,x,-4,x,x,x
COc1ccc(N(CC(=O)NN=C2CCN(C)CC2)S(=O)(=O)c2ccccc2)c(OC)c1,41*,0,0,-1,14,29,1,0%
CSc1nnc(N2C(=O)C(O)=C(C(=O)c3ccco3)C2c2ccccc2)s1 (configuration not stated),2,0,30,9,-3,-7,7,6%
O=C(O)c1ccc(N/N=C/c2ccc(F)c(F)c2)cc1,47*,0,0,-3,-1,u,-9,-1%
Cc1ccc(NC(=O)C(Cc2ccccc2)NS(=O)(=O)c2cccs2)cc1Cl (configuration not stated),6,1,2,x,0,x,x,x
CC(=O)N1CCc2c(sc3c2c(=O)n(-c2ccccc2)c(=O)n3CC(=O)Nc2ccccc2C)C1,-2,0,0,x,8,x,x,x
SMILES,TRHR enhancer-1,TRPML1 ag,TRHR agonist-1,TRPV1 ag,TRPML1 inh,TRPV1 PAM,TRHR enhancer-2,TRHR agonist-2
O=C1NC2(CCCCC2)C(=O)N1CCN1C(=O)c2ccccc2C1=O,5,1,1,0,-24,-1,x,x
COc1ccc(-c2cc(C)no2)cc1S(=O)(=O)N1CC(C)Oc2ccccc21 (configuration not stated),1,0,2,x,17,x,x,x
Cc1nn(-c2ccccc2)c(N2CCCC2)c1/C=N/NC(=O)c1ccccc1O,83*,-1,0,20,-15,2,-8,u
CCOc1ccc(C(c2c(O)cc(C)n(CCOC)c2=O)N2CCN(c3ccccc3F)CC2)cc1 (configuration not stated),2,0,0,x,-3,x,x,x
CCC(C)NC(=O)CCc1c(C)nc2c(c(C)nn2-c2ccc(C)cc2)c1C (configuration not stated),9,0,-1,x,27,x,x,x
CCCC1CCC(C(=O)Nn2c(C)nc3ccccc3c2=O)CC1 (configuration not stated),45*,0,0,u,12,-5,-1,0%
O=C(CNC(=O)c1ccccc1)NC1(C(=O)NC2CCCCC2)CCCCC1,53*,0,1,4,0,1,-16,-1%
COc1ccc2c(C#N)c3ccccn3c2c1,47*,3,10,9,2,0,-10,u
c1ccc(Oc2ccc(-c3ccnc4ncnn34)cc2)cc1,48*,5,-2,u,58,-13,-7,0%
O=C(CSc1ccccc1)NCc1ccc2c(c1)CCN2C(=O)c1ccccc1,-2,0,-1,x,36,x,x,x
N#Cc1c2c(c(Cl)n3c1nc1ccccc13)CCCC2,x,0,x,x,x,x,x,x
Cc1ccccc1OCC(O)CN1CCCCC1 (configuration not stated),43*,0,0,16,6,-12,-5,1%
Cc1ccc(-c2cn3nc(N4CCCC(C(=O)NCc5ccc(F)cc5)C4)sc3n2)cc1 (configuration not stated),3,1,0,x,11,x,x,x
O=C(O)CC1SC(=Nc2ccc(O)cc2)NC1=O (configuration not stated),2,1,0,-1,-10,u,x,x
CCN1C(=O)N/C(=C/c2ccc(Sc3ccc(C)cc3)o2)C1=O,54*,0,-1,11,9,-3,-8,1%
CNC(=O)C1CCC(=O)N1Cc1ccccc1Cl (configuration not stated),-3,0,0,5,-3,-1,x,x
